According to the supplement of paper PMC6089552:
Among all 3,200 compounds or so, about 300 (9.4%) showed activity. What follows is part of a selection rich in actives, with near analogues and random picks from the rest.

System: A673/TR/shEF
Test: cell viability (LOESS-normalised, relative to median of negative controls) (log2 ratio); higher = more viable cells (less compound effect), active = hit call of the paper (over 3 MAD below the median)
Details: treatment time: 72 h
In short: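 Doxycycline, present or absent from 24 h before compounds, was used to induce EWS-FLI1 shRNA knockdown in A673/TR/shEF Ewing sarcoma cells at 1,500 per well in 384-well plates. Cells then received library compounds at two or more concentrations, or DMSO controls, for three days. Viability was measured by CellTiter-Glo luminescence on an Envision reader, and per-plate LOESS correction, division by the negative-control median and log2 transformation followed.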

[1] = 0.25 µM, library screen: screen1, EWS-FLI1 expression: high (no doxycycline)
[2] = 0.25 µM, library screen: screen1, EWS-FLI1 expression: low (doxycycline-induced shRNA knockdown)
[3] = 2.5 µM, library screen: screen1, EWS-FLI1 expression: high (no doxycycline)
[4] = 2.5 µM, library screen: screen1, EWS-FLI1 expression: low (doxycycline-induced shRNA knockdown)
[5] = 0.25 µM, library screen: screen2, EWS-FLI1 expression: high (no doxycycline)
[6] = 0.25 µM, library screen: screen2, EWS-FLI1 expression: low (doxycycline-induced shRNA knockdown)
[7] = 2.5 µM, library screen: screen2, EWS-FLI1 expression: high (no doxycycline)
[8] = 2.5 µM, library screen: screen2, EWS-FLI1 expression: low (doxycycline-induced shRNA knockdown)
[9] = 0.103 µM, library screen: screen3, EWS-FLI1 expression: high (no doxycycline)
[10] = 0.103 µM, library screen: screen3, EWS-FLI1 expression: low (doxycycline-induced shRNA knockdown)
[11] = 0.308 µM, library screen: screen3, EWS-FLI1 expression: high (no doxycycline)
[12] = 0.308 µM, library screen: screen3, EWS-FLI1 expression: low (doxycycline-induced shRNA knockdown)
[13] = 0.926 µM, library screen: screen3, EWS-FLI1 expression: high (no doxycycline)
[14] = 0.926 µM, library screen: screen3, EWS-FLI1 expression: low (doxycycline-induced shRNA knockdown)
[15] = 2.8 µM, library screen: screen3, EWS-FLI1 expression: high (no doxycycline)
[16] = 2.8 µM, library screen: screen3, EWS-FLI1 expression: low (doxycycline-induced shRNA knockdown)
[17] = 8.3 µM, library screen: screen3, EWS-FLI1 expression: high (no doxycycline)
[18] = 8.3 µM, library screen: screen3, EWS-FLI1 expression: low (doxycycline-induced shRNA knockdown)
[19] = 25 µM, library screen: screen3, EWS-FLI1 expression: high (no doxycycline)
[20] = 25 µM, library screen: screen3, EWS-FLI1 expression: low (doxycycline-induced shRNA knockdown)

Measured: cell viability (log2)

CC(C)c1ccc2c(c1)CC[C@@]1(C)[C@](C)(C(N)=O)CCC[C@]21C
inactive: [1] 0.0259 | [2] 0.0473 | [3] 0.108 | [4] 0.0563

CC(=O)O[C@H]1CC[C@@]2(C)C(CC[C@]3(C)C2CC=C2C4CC(C)(C)CC[C@]4(C)CCC23C)C1(C)C (stereo partly specified)
inactive: [1] 0.05 | [2] 0.112 | [3] 0.0854 | [4] 0.111

COc1ccc(OC)c(CN2CCN(Cc3cc(OC)c(OC)cc3OC)CC2)c1
inactive: [2] 0.113 | [3] 0.0261 | [4] -0.0111
active: [1] -0.103

COc1ccc(OC)c(CN2CCN(Cc3ccc(OC)c(OC)c3)CC2)c1
inactive: [1] 0.114 | [2] 0.0365 | [3] 0.174 | [4] 0.0479

COc1ccc(OC)c(CN2CCN(Cc3ccccc3OC)CC2)c1
inactive: [1] 0.101 | [2] 0.0584 | [3] 0.0952 | [4] 0.0149

COc1ccc(CN2CCN(Cc3ccc(OC)c(OC)c3OC)CC2)c(OC)c1
inactive: [1] 0.0664 | [2] 0.0443 | [3] 0.0638 | [4] 0.0995

O=C(N[C@@H](Cc1ccccc1)C(=O)CCl)OCc1ccccc1
inactive: [5] 0.163 | [6] 0.156 | [8] 0.0216
active: [7] -0.218

CC(C)[C@H](NC(=O)OCc1ccccc1)C(=O)N[C@H](C=O)Cc1ccccc1
inactive: [5] 0.0586 | [6] 0.0917 | [7] 0.108 | [8] 0.155

Cc1ccc(S(=O)(=O)N[C@@H](Cc2ccccc2)C(=O)CCl)cc1
inactive: [5] 0.00163 | [6] 0.0223 | [7] 0.0887 | [8] 0.111

C[N+]1(C)[C@@H]2CC(OC(=O)C(O)(c3cccs3)c3cccs3)C[C@H]1[C@@H]1O[C@@H]12 (stereo partly specified)
inactive: [9] -0.0419 | [10] -0.0363 | [11] -0.000855 | [12] 0.0413 | [13] 0.0247 | [14] 0.0262 | [15] 0.0531 | [16] 0.0434 | [17] 0.0573 | [18] 0.11 | [19] 0.0805 | [20] 0.115

Cc1occc(=O)c1C=CO
inactive: [1] 0.064 | [2] 0.0191 | [3] 0.188 | [4] 0.0363

CC1(C)S[C@@H]2[C@H](NC(=O)[C@H](N)c3ccc(O)cc3)C(=O)N2[C@H]1C(=O)O
active: [19] -0.676
inactive: [9] 0.0884 | [10] 0.104 | [1] 0.0883 | [2] 0.0656 | [11] -0.0334 | [12] 0.0742 | [13] 0.0733 | [14] 0.103 | [3] 0.14 | [4] 0.178 | [15] -0.017 | [16] 0.0291 | [17] 0.0293 | [18] 0.106 | [20] -0.0237

CC1(C)S[C@@H]2[C@H](NC(=O)C(C(=O)O)c3ccccc3)C(=O)N2[C@H]1C(=O)O (stereo partly specified)
inactive: [1] 0.137 | [2] 0.0878 | [3] 0.243 | [4] 0.131

CC1(C)S[C@@H]2[C@H](NC(=O)[C@H](N)c3ccccc3)C(=O)N2[C@H]1C(=O)O
inactive: [1] 0.0882 | [2] 0.14 | [3] 0.142 | [4] 0.206
